Reference: ChEMBL document CHEMBL4513216, “Probing the Open Global Health Chemical Diversity Library for Multistage-Active Starting Points for Next-Generation Antimalarials” (ACS Infect Dis, 2020)
About 8,600 (12%) of roughly 69,000 compounds showed an effect of 50% or more. The list comes from a sample in which strong results are over-represented; it also holds similar structures and randomly drawn compounds.

Test system: Plasmodium berghei
Test: Screen against P. berghei liver stage (PbLuc), transformed with Luciferase, at 10uM
Assay type: functional, HepG2
Details: tested at 10 uM

Row | Compound | INHIBITION
1 | O=C(O)C1CCCN(C(=O)CCn2ccc3c(Br)cccc32)C1 (configuration not stated) | 34.2%
2 | CCOC1CCN(C(=O)c2csc(S(N)(=O)=O)c2)CC1 | 62.4%
3 | O=C(CC1CCCC1)N1CCC2(CC1)[C@H](O)C[C@@H]2O | 33.4%
4 | O=c1[nH]nc(CCCN2CCOCC2)n1-c1ccc(F)cc1F | 39.4%
5 | Cc1nccn1CC1CCCN1S(=O)(=O)Cc1cccc(C#N)c1 (configuration not stated) | 45.7%
6 | Cc1ccc(CN2CC[C@H](O)[C@@H](n3ccc(=O)[nH]c3=O)CC2)cc1 | 37.6%
7 | O=C(NCc1ccco1)[C@@]12CCO[C@@H]1CCN(CC1CCOCC1)C2 | 11.4%
8 | COc1ccc(-c2noc(C(N)CCSC)n2)cc1OC (configuration not stated) | 46.6%
9 | O=C(c1ccsc1)N1C[C@@H]2CCN(C(=O)c3cscn3)[C@@H]2C1 | 27.5%
10 | Cc1nc(Cn2c3c(ccc2=O)CC(NC(C)C)CC3)cs1 (configuration not stated) | 13.6%
11 | CCN1CC2(CC1=O)CN(C(=O)c1ccsc1)CCN(C(=O)N(C)C)C2 (configuration not stated) | 56.1%
12 | COCCOCC(=O)N1CCC(c2ccccc2F)C1 (configuration not stated) | -112%
13 | CC(C)(C#N)c1ccccc1CN1CCC(N2CCCC2=O)CC1 | 57.7%
14 | COc1c(CNCCc2c[nH]c3ccccc23)c(C(C)C)nn1C | 22.5%
15 | CNC(=O)N1CCc2cc(C(=O)N(C)C)c(NCC3CC3)nc2CC1 | -25%
16 | Cc1cc(C)n(C2CN(CC(=O)N(C)Cc3cnn(C)c3)C2)n1 | 32.9%
17 | CCOc1cc(C)nc(N2CCN(C(=O)c3cn[nH]c3CC)CC2)n1 | 44.1%
18 | O=C(Nc1cccc(CNCc2ccccn2)c1)C1CCCC1 | -0.65%
19 | CC[C@@H]1N(Cc2ccco2)CCC[C@]12CCC(=O)N2C | 6.27%
20 | CCOCCNC(=O)c1cccc(Cn2nc(C)cc2C)c1 | -89.3%
21 | COc1ccccc1-c1nnc2n1N=C(N)C(C#N)S2 (configuration not stated) | 34.3%
22 | COc1ccc(OCCC(=O)N2CCCC2Cn2cccn2)cc1 (configuration not stated) | -10.1%
23 | Cc1noc(C)c1CN1C[C@H]2CC[C@@H](C1)N(Cc1cc(F)cc(F)c1)C2 | 0.818%

Row | Compound | INHIBITION
24 | O=C(C1CCCC1)N1CCC(c2n[nH]c3nccnc23)CC1 | 51.5%
25 | CCc1csc(CNc2nc3c(s2)c(C)nn3C)n1 | 65.7%
26 | Cc1ccoc1C(=O)NC1CCN(C(=O)Nc2ccccn2)CC1 | -31.8%
27 | O=C(CNC(=O)N1CCc2c([nH]c3ccc(Cl)cc23)C1)NCCCO | 4.25%
28 | O=C(C1CC1)N1CCC(C(=O)N2CCC(c3ccc(F)cc3)C2)CC1 (configuration not stated) | 61.9%
29 | COCCN1CCC(NC(=O)C(C)C)CC1 | -34.4%
30 | COCCNC(=O)c1cc(OC)ccc1Br | -85%
31 | c1cn(-c2cnc(C3CCNCC3)cn2)cn1 | 26.8%
32 | Cc1ccc(CN2C[C@@H]3COC[C@H](NS(C)(=O)=O)[C@@H]3C2)o1 | 6.38%
33 | Cn1cc(C(=O)NCc2cn3c(n2)CN(C2CCOCC2)CC3)cn1 | 54.7%
34 | CCc1cc(C(=O)N2CCCC2c2nc(C)c(F)c(O)n2)on1 (configuration not stated) | 53%
35 | O=C(c1ccnc(N2CCOC(C(F)(F)F)C2)c1)N1CCOCC1 (configuration not stated) | 12.7%
36 | Cc1cc(N2CCC3(CCCN(CCO)C3=O)C2)nc(C)c1C#N (configuration not stated) | 38%
37 | CC(=O)NC1CCCc2c1[nH]c1ccc(F)cc21 (configuration not stated) | 62.4%
38 | Cc1cnn(CC2CCCN2C(=O)c2cnc(-c3ccco3)s2)c1 (configuration not stated) | 15.5%
39 | CCC(CC)NCC(c1ccccn1)N1CCOCC1 (configuration not stated) | 65.6%
40 | COc1cccc(C2CCCN2C(=O)CC2=CSC3=NCCCN23)c1 (configuration not stated) | -11.6%
41 | Fc1ccccc1C1NCCc2cc3c(cc21)OCCO3 (configuration not stated) | 2.6%
42 | CC(C)(C)N1CC(C(=O)N2CC(Oc3ccc(F)cc3)C2)CC1=O (configuration not stated) | 18.5%
43 | O=C(CCc1ccccc1F)NS(=O)(=O)c1ccc2c(c1)OCCO2 | 50.3%
44 | CC1(C(=O)NCc2ccsc2)CCOCC1 | 44.9%
45 | O=C(Cc1cccnc1)N1CCC2(CC1)CCN(C1CCOCC1)CC2 | 8.44%
46 | O=C(NCCc1ccncc1)c1cccc(S(=O)(=O)NC2CC2)c1 | -78.5%

Row | Compound | INHIBITION
47 | COc1ccccc1C1(C(=O)N2CCCC(c3cc(C)[nH]n3)C2)CC1 (configuration not stated) | -14.6%
48 | CO[C@@H]1CCN(c2ncc(F)cn2)[C@H]1Cc1cnn(C)c1 | 28.4%
49 | Cc1cc2cc(C(=O)N[C@@H]3CC[C@@H](N4CCCC4)[C@@H]3O)ccc2o1 | 26.3%
50 | COCC(=O)N1CCC2(C1)c1ccccc1S(=O)(=O)N2CCC(C)C (configuration not stated) | -14.2%
51 | Cc1ccoc1C1=NNC(=CN2CCOC(Cn3cccn3)C2)O1 (configuration not stated) | -50.5%
52 | CNC1CCC2(CC1)CNC(=O)c1cc(C)ccc1O2 (configuration not stated) | -16.5%
53 | COCCn1c(=O)n(Cc2cccc(F)c2F)c2cc(C(=O)O)ccc21 | 55%
54 | Cn1ncc(N2CCC(CNC(=O)[C@@H](N)C3CCCCC3)CC2)cc1=O | 8.53%
55 | COc1cc(C(=O)N2CCC(c3n[nH]c(C)n3)CC2)cc(OC)c1C | 0.914%
56 | Cc1cc(C2CCCN(CC(=O)N3CCc4ccccc43)C2)n[nH]1 (configuration not stated) | 15.2%
57 | CC(C)NC(=O)C1CN(C(=O)N2CCCC2)CC12CCOCC2 (configuration not stated) | 22.7%
58 | CCN1CCCC(c2nc(O)c3cc(C)ccc3n2)C1 (configuration not stated) | 16.8%
59 | Cc1oc(C(C)C)cc1C(=O)N1CCN(c2cnn(C)c(=O)c2)CC1 | 51.1%
60 | Cc1ccc(C)c(-n2cc(CN3CC[C@@H](O)C3)c(-c3ccccc3)n2)c1 | 39.9%
61 | CNC(=O)NC(=O)C(NCc1cccs1)c1ccccc1 (configuration not stated) | 64.7%
62 | O=C(O)CC1CN(Cc2ccccc2)CCO1 (configuration not stated) | 22.1%
63 | c1cnn(CC2CCCN2Cc2cn3ccsc3n2)c1 (configuration not stated) | 28%
64 | NCCn1nc(C2CCN(Cc3ccccc3)C2)c2nccnc21 (configuration not stated) | 60.5%
65 | Cn1c2ccc(F)cc2c2ncn(CCN3CCOCC3)c(=O)c21 | 45%
66 | CN1CCN(C2CCN(C(C(N)=O)c3ccccc3)CC2)C1=O (configuration not stated) | 20.9%
67 | CC(C)c1nc(CN(C)C(=O)[C@H](N)Cc2ccc(Cl)cc2)cs1 | 17.2%
68 | Cc1cc(N2CCC(O)CC2)nc(C2CCCN2C)n1 (configuration not stated) | 9.6%
69 | Cc1ccc2ncccc2c1CN1CC[C@H](N(C)C)[C@H](CCC(=O)O)C1 | -102%

Row | Compound | INHIBITION
70 | CO[C@@H]1CC[C@@H](NC(=O)c2ccc(OCCN3CCCC3)cc2)[C@H]1O | 34.25%
71 | Cc1cccc(CN2CCc3onc(CN(C)C)c3C2)n1 | -14.2%
72 | Cc1cccc(CSc2ncc(Cl)c(C(=O)O)n2)c1 | 12.1%
73 | Cc1cc(CN(C)C(=O)CN2CC3(CCNCC3)OC2=O)n(C)n1 | 64.8%
74 | Cc1nc(O)cc(CCNC(=O)c2ccccc2N2CCCC2)n1 | 18.5%
75 | CN(c1ncc(S(N)(=O)=O)s1)C1CCc2ccccc2C1 (configuration not stated) | 65.6%
76 | CCOc1ccc(CN(CCOC)c2nc(C)nc3oc(C)nc23)cc1 | 83.2%
77 | CC1CCCCN1C(=O)c1nc2c(n1C(C)C)CCN(C(=O)C1CC1)C2 (configuration not stated) | -0.554%
78 | CN(Cc1ncnn1C)c1ccnc(Cc2ccccc2)n1 | -7.16%
79 | CC(=O)N(Cc1noc(C)n1)C1CCN(Cc2ncc(C(C)C)o2)C1 (configuration not stated) | 11.6%
80 | CCn1cc(C(=O)Nc2cc(C)ccc2C)cn1 | 3.04%
81 | CCNc1ccnc(NCc2cn3nc(C)sc3n2)n1 | -49.3%
82 | CN(C)C(=O)COCC1CN(Cc2ccco2)Cc2ncn(C)c21 (configuration not stated) | 39.5%
83 | CN(C[C@@H]1CCC[C@@H]2CN(c3ncccn3)C[C@@H]21)C1CC1 | 38.3%
84 | CSCC(=O)N[C@H]1CC[C@H](Nc2nccc(-c3ccncc3)n2)C1 | 14.2%
85 | N#Cc1c(CN2CCCCC2Cn2cncn2)cn2ccccc12 (configuration not stated) | 19.3%
86 | O=C1CCc2cc(S(=O)(=O)NC(=O)c3ccc4c(c3)OCO4)ccc2N1 | 39.4%
87 | Cc1ccc(C(=O)NCC(O)c2cnn(C)c2)c(Br)c1 (configuration not stated) | 29.7%
88 | CNC(=O)c1ccc2c(c1O)OC(C)(C)C2 | 30%
89 | CC(Cc1ccco1)NC(=O)CCn1cccn1 (configuration not stated) | 38.6%
90 | Cc1ncsc1CCC(=O)N1CCn2cccc2C1c1cccnc1 (configuration not stated) | 59.1%
91 | CC(C(=O)NC(N)=O)N(C)CCCc1cc(-c2ccccc2)no1 (configuration not stated) | -28.36%
92 | COc1ccc(OC2CCN(C(=O)c3ccc(C(C)=O)s3)CC2)cc1 | 71.5%

Row | Compound | INHIBITION
93 | Cc1nc(CC(=O)N2CCCCC2Cn2cccn2)cs1 (configuration not stated) | 7.08%
94 | Cn1c(=O)[nH]c(=O)n2c(CC(=O)Nc3c(Cl)cccc3Cl)cnc12 | 9.32%
95 | O=C1CCCN1CCCN1CCCCC1Cn1cncn1 (configuration not stated) | 50.4%
96 | Cn1ccnc1CN1CC[C@@H](NS(C)(=O)=O)[C@@H]1Cc1cccnc1 | 13.6%
97 | O=C(CCN1CCOC(Cn2cccn2)C1)NC1CCCCC1 (configuration not stated) | -107%
98 | Cn1nnc2c(N3CC(C(=O)NCCC4=CCCCC4)C3)ncnc21 | -19.1%
99 | Cc1oncc1C(=O)N1CCC2(CCN(Cc3cccc(F)c3)C2=O)C1 (configuration not stated) | 1.48%
100 | CCn1ccnc1CN1CCCN(C(=O)c2cc(C)nn2CC)CC1 | 32.3665%
101 | CS(=O)(=O)CCSCc1ccc(Br)c(F)c1 | 50.7%
102 | CN(CCCOc1ccccc1Cl)C(=O)CN1C[C@H]2CC[C@@H](CC1=O)N2 | 17%
103 | CCNC(=O)NC(=O)CNc1cc(C#N)ccc1OCC | -9.76%
104 | CC(C)c1nc(C2CCCN(C(=O)CCCn3cccn3)C2)no1 (configuration not stated) | -29.8%
105 | OCCNc1cc(N2CCN(Cc3ccccc3)C(CCO)C2)ncn1 (configuration not stated) | -11.8%
106 | Cc1occc1C(=O)N1CCC2(CCCN(Cc3nccs3)C2)C1 (configuration not stated) | -58.3%
107 | O=C(NCc1ccncc1)C1=NOC2(CCCNC2)C1 (configuration not stated) | -6.21%
108 | Cc1cc(-c2nc(-c3c(C)ncc4c3CCNC4)no2)nc(C)n1 | 33.7%
109 | COCCN1C(=O)C2(CCC(C(=O)Nc3ccc(F)cc3)CC2)N=C1C (configuration not stated) | 20.1%
110 | CCc1ncc(C(=O)N(CC)CCOC)cn1 | 29.2%
111 | N#Cc1ccc(NC(=O)C2CSCN2)cc1 (configuration not stated) | 39%
112 | Cc1cccc(CN2CCc3c(COCC(=O)N(C)C)nn(C)c3C2)n1 | 76.2%
